Screens deposited in PubChem by several laboratories.
TPT1 inhibitor = blocks Candida albicans tRNA 2'-phosphotransferase; recombinant caTPT1, FP RNA substrate dephosphorylation; inhibition, % at 5 µM; actives 0.81% (n = 300,000); AID 1962;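 active = inhibition above the mean of all tested compounds plus 3 SD, set per screening campaign, cut at about 24% in these data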;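 also: plate controls were DMSO alone for no effect and ferristatin control at 100 nM for full effect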
IDE cell inh = inhibits human insulin-degrading enzyme in HEK cells; P14735; FAbetaB cleavage, fluorescence polarization; inhibition, % at 5.59 µM; actives 0.41% (n = 320,000); AID 434962;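 active = percent inhibition above the average of all tested compounds plus 3 SD, set per screening campaign, cut at about 16% in these data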;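 also: IDE supplied by intact live HEK cells; FP after avidin binding of uncleaved biotin substrate so inhibition keeps polarization high; 0% = DMSO wells and 100% = 60 µM reference IDE inhibitor Ii1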
IDE act = boosts human insulin-degrading enzyme activity in HEK cells; FAbeta-B cleavage, fluorescence polarization; 0% vehicle, 100% cell-free pure enzyme wells; activation, % at 5.96 µM; actives 0.073% (n = 340,000); AID 493087;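 active = activation above the mean of all tested compounds plus 3 SD, set per screening campaign, cut at about 17% in these data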
CRFR2-BP ag = CRF-BP/CRF-R2 complex agonism; HEK293 CRF-R2/CRF-BP, calcium dye fluorescence (FLIPR); percent of saturating CRF peptide response; AID 588473; activation, % at 13.2 µM; actives 0.46% (n = 350,000);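 active = activation of at least 50%, plus an integration ratio under a set limit after plate pattern correction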;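 also: plate controls were neutral control wells without compound for no effect and CRF at EC100 for full effect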
HNF4A DNA FP = change in binding of human HNF4 alpha to DNA. HNF4a-FITC DNA binding, fluorescence polarization, 1 h. activity change, % at 10 µM. actives 0.3% (n = 360,000). AID 1224865; in the data active = activity change above about 30%, passing the limit was not always enough
Target sequence (P41235 whole entry, looked up): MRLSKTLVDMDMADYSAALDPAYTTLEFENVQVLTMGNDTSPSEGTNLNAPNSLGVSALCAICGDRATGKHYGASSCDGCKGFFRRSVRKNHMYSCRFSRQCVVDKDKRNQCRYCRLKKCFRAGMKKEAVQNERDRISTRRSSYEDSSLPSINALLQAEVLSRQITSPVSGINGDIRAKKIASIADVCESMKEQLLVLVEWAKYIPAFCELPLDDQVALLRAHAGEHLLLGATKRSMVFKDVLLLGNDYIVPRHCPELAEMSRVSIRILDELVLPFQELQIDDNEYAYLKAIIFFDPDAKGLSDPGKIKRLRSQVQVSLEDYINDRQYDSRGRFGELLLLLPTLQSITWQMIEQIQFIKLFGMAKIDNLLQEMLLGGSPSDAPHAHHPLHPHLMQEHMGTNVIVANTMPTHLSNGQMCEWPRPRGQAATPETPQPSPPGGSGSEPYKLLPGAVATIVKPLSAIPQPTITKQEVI
Numbers without * were called inactive; / = no result given; ! = a repeat was not active. Hits are enriched below; roughly 1.4% of the tested compounds scored in any of these assays.

SMILES | TPT1 inhibitor | IDE cell inh | IDE act | CRFR2-BP ag | HNF4A DNA FP
CC(C)Cn1c(SCC(=O)c2c(N)n(C)c(=O)n(C)c2=O)nc2ccccc21 | -1 | 4 | 2 | 3 | 1
CCOc1ccc(NC(=O)CN2C(=O)NC(C)(c3ccc(OC(F)F)cc3)C2=O)cc1 (configuration not stated) | -2 | 3 | 0 | 74* | -3
CC(C)c1nnc(N2C(=O)C(O)=C(C(=O)c3cccs3)C2c2ccccc2)s1 (configuration not stated) | / | / | -8 | 196* | -50
CC(=O)Oc1oc(-c2ccccc2)nc1C=Nc1ccccc1 | 0 | 0 | 2 | 57* | 0
CC(C)(C)NC(=O)C[C@H]1C[C@H](C(=O)N2CCCCC2)[C@@]2(C)c3[nH]c4ccc(Cl)cc4c3CCN2C1=O | / | / | 4 | -8 | -1
O=C(O)CCC(=O)Nc1cccc(C(=O)Nc2ccc(Br)cc2)c1 | 3 | 3 | 7 | -2 | 80*
Cc1ccc(C)c(NC(=S)/C(=C(\[O-])c2ccc(OC(F)F)cc2)[n+]2ccccc2)c1 | 1 | 1 | -8 | -1 | -2
O=C1/C(=C/c2cccnc2)SC(=S)N1Cc1ccco1 | / | / | 3 | -4 | 7
O=C1NC(=O)C2(N1)C(=O)c1cccc3cccc2c13 (configuration not stated) | / | / | / | 85* | -142
CC(C)c1ccc(NC(=S)NN2CCOCC2)cc1 | 2 | 3 | 0 | 83* | -5
CCCCn1c(N)c(N(CC(C)C)C(=O)CCCc2cccs2)c(=O)[nH]c1=O | -4 | 6 | 5 | 0 | 6
CC(C)(C)S(=O)N1Cc2cc(C(=O)NCc3ccc(Oc4ccccc4)cc3)nc(-c3cccc(-c4cc5ccccc5o4)c3)c2[C@@H]1CCO (some centres not stated) | / | / | / | / | 14
Cc1ccc(S(=O)(=O)N(CC(=O)NC2CC3CCC2C3)c2ccccc2)cc1 (configuration not stated) | / | / | / | -1 | 4
O=Cc1ccccc1-n1cccn1 | -1 | 2 | 3 | -1 | -2
CCOc1ccc(NS(=O)(=O)c2ccc(C(=O)N3CC(C)OC(C)C3)cc2)cc1 (configuration not stated) | / | 0 | -1 | 108* | -1
O=C(Nc1ccc(Oc2ccccc2)cc1)C1CCCN(c2ncccn2)C1 (configuration not stated) | -4 | 2 | -9 | 58* | 0
COc1cc(/C=C/C(=O)OCC(=O)NC(=O)C2COc3ccccc3O2)ccc1OC(F)F (configuration not stated) | / | 1 | 0 | 1 | 1
Cc1cccc(NC(=O)C2CC2c2ccccc2)c1C (configuration not stated) | 0 | -1 | 6 | 70* | 2
CCCS(=O)(=O)c1nc(S(=O)(=O)c2ccc(C)cc2)c(N2CCCC2)s1 | -1 | 8 | 2 | 89* | -4
COC(=O)C[C@@H]1C=C[C@H](NC(=O)Nc2ccc(OC)cc2)[C@@H](CO)O1 | / | / | / | / | 1
CCOc1cc(C#N)c(NC(=O)Cn2nnc3ccccc32)cc1OCC | 2 | 1 | 9 | -1 | 34*
FC(F)(F)c1ccccc1Cc1c(-c2cccc(Cl)c2)nc2ccc(Cl)cn12 | / | / | / | / | 8
COc1ccc(NC(=O)CCNC(=O)c2ccco2)c(OC)c1 | 2 | 0 | 6 | 1 | -1
CCN(CC)CCNC(=O)CS(=O)Cc1nc(-c2ccccc2Cl)oc1C (configuration not stated) | 1 | 1 | 18* | 0 | -1
COc1ccc(CCN2C(=O)COc3ccccc3C2C(=O)Nc2ccc3c(c2)OCCO3)cc1OC (configuration not stated) | / | / | / | / | 1
SMILES | TPT1 inhibitor | IDE cell inh | IDE act | CRFR2-BP ag | HNF4A DNA FP
COc1cc(C(=O)Nc2ccc(N3CCN(C(=O)c4ccc(C)cc4)CC3)cc2)cc(OC)c1OC | 0 | 0 | 1 | -1 | 1
O=C(NCc1ccccc1)C(c1cc2ccccc2o1)n1c(=O)c(-c2ccco2)nc2ccccc21 (configuration not stated) | / | / | / | / | 37*
COc1cccc(/C=C2\SC(=S)N(C(Cc3ccccc3)C(=O)O)C2=O)c1 (configuration not stated) | -1 | 0 | 7 | -2 | 54*
COc1ccc(/C=C\C(=O)O[C@@H]2C(O)C(O[C@@H]3OC(C)[C@H](O[C@@H]4OCC(O[C@H]5O[C@H](CO)[C@@H](O)C(O)C5O)C(O)C4O)C(O)C3O)[C@H](OC(=O)[C@]34CCC(C)(C)C[C@@H]3C3=CCC5[C@@]6(C)CC(O)C(O[C@@H]7OC(CO)C(O)[C@H](O)[C@H]7O)[C@@](C)(C(=O)O)C6CC[C@@]5(C)[C@]3(CO)CC4)O[C@H]2C)cc1 (some centres not stated) | / | -4 | 17 | 132* | -1
COc1ccc(C(=O)NCCc2ccccc2)cc1OC | -1 | 1 | 1 | 0 | -5
CCOP(=O)(OCC)C(Nc1ccc(C)cc1)c1ccco1 (configuration not stated) | -3 | -2 | 5 | -2 | 2
CCC(=O)N1CCCc2cc(S(=O)(=O)CCC(=O)Nc3ccccc3C)ccc21 | 2 | 8 | 3 | 2 | -2
O=C(NC1CCCC1)c1cnn2c(C(F)(F)F)cc(-c3ccc4c(c3)OCO4)nc12 | -4 | -2 | 19* | 16 | 70*
Cc1cccc(S(=O)(=O)C(C#N)c2nc3ccccc3nc2N2CCCC2)c1 (configuration not stated) | -1 | 2 | 2 | 64* | 5
N#Cc1ccsc1NC(=O)c1cccc([N+](=O)[O-])c1 | 6 | -1 | 6 | 66* | 0
Cc1cc(C)nc(Sc2ccc(/C=C(\C#N)C(=O)Nc3ccccc3)o2)n1 | 11 | 3 | -3 | 0 | 71*
COc1ccc(Nc2c(-c3cc4ccccc4o3)nc3nc(C)cc(C)n23)cc1 | / | / | / | / | 11
O=C(NCc1ccccc1)C(=O)NCC1OCCN1S(=O)(=O)c1ccc([N+](=O)[O-])cc1 (configuration not stated) | -2 | 2 | 2 | -1 | 32*
CCOc1cc(/C=C2/SC(=S)NC2=O)ccc1OC(=O)c1ccco1 | 5 | 15 | -16 | -3 | 24
COc1ccc(CN(C(=O)c2nsc(Cl)c2Cl)C(C(=O)NC2CCCC2)c2ccc(OC)cc2)cc1 (configuration not stated) | 3 | 1 | -4 | 53* | 2
Cc1nn(C)c(Cl)c1CN1CCC(CO)(CCOc2ccccc2)CC1 | 0 | -2 | 3 | -2 | 2
Cc1ccc(OCC(=O)NNC(=S)NC(=O)c2ccc(Br)o2)c(C)c1 | / | / | 2 | 51* | 2
NS(=O)(=O)c1cccc(C(=O)NC2CCSc3ccccc32)c1 (configuration not stated) | -2 | 6 | 1 | 1 | 2
CC1(O)CC(c2ccc(Cl)cc2)=NN1C(=O)c1ccc([N+](=O)[O-])cc1 (configuration not stated) | -3 | 4 | 11 | 74* | 2
CC1(c2nc3ccccc3[nH]2)c2ccccc2C(=O)N1Cc1ccccc1 (configuration not stated) | / | / | / | / | -4
CCCCCCCCCCCCCCCC[n+]1cccc(C(=O)N(CC)CC)c1 | 1 | -9 | 11 | 104*! | 3
O=C(NCc1nnc(SCC(=O)N2CCCC2)o1)c1cccc(C(F)(F)F)c1 | 1 | 0 | 4 | -3 | 2
CCC(=O)N1CCC1(C)C(=O)Nc1ccc(OC(F)F)cc1 (configuration not stated) | / | / | / | / | 0
CCCCC(=O)OCC(=O)C1(O)Cc2c(O)c3c(c(O)c2C(OC2CC(NC(=O)C(F)(F)F)C(O)C(C)O2)C1)C(=O)c1c(OC)cccc1C3=O (configuration not stated) | / | / | 10 | 33 | 60
Cc1ccc(S(=O)(=O)Nc2ccc(NC(=O)c3c(F)c(F)c(F)c(F)c3F)cc2)cc1 | -2 | 0 | 5 | 58* | -1
Cc1[nH]c2ccccc2c1/C=C/c1cc[n+](C)cc1 | / | / | -23 | 81* | 144
Cc1cc(Cl)cc(Cl)c1CNc1c([N+](=O)[O-])c(=O)oc2ccccc12 | 0 | 1 | -3 | 1 | -2
COc1ccc(C(=O)NC(=S)NNC(=O)c2ccc(C)cc2)cc1 | -3 | 4 | 8 | 132* | 3
CN(C(=O)c1ccc(NC(=O)Cc2cccc(NC(=O)C3CCN(C(=O)c4ccccc4)CC3)c2)cc1)C1CCCC1 | / | -4 | -1 | -1 | -2
Cc1ccc(C(=O)CC(=O)c2cc(Cl)ccc2O)cc1 | -2 | 4 | 3 | 68* | 2
